High-throughput results deposited in PubChem by several laboratories.
The sample as a whole holds a higher share of hits than the screen did.
RmlCD inh mix: RmlC and RmlD coupled enzyme inhibitors, primary screen, biochemical, 384-well, compound mixtures, retest; RmlC/RmlD coupled enzyme inhibition, 384-well mixture HTS; inhibition, % at 5.5 µM; actives 0.39% (n = 110,000); in the data active means inhibition above about 30%, passing the limit was not always enough
HIV RNase H inh: HIV-1 RT RNase H inhibitors, primary screen, biochemical, fluorescence; inhibition, % at 10 µM; actives 1.9% (n = 65,000); RT-RNase H RNA/DNA duplex cleavage; in the data active means inhibition above about 50%
Starred values were filed as active, the others as inactive; ! = repeats disagree.

For O=C(c1ccccc1)C(CCC(CN1CCOCC1)C(=O)c1ccccc1)CN1CCOCC1 (stereo not drawn) the results were RmlCD inh mix -4.6 and HIV RNase H inh 3.0.
c1coc(-c2nnc3sc(Cc4cccs4)nn23)c1 was read as RmlCD inh mix 24.6 and HIV RNase H inh 50.1*.
Cc1cc(C)c2c(n1)nn1c(NCCN3CCOCC3)cc(C)nc21 was read as RmlCD inh mix 57.8* and HIV RNase H inh -11.9.
For Cc1sc(NC(=O)CSc2nnc(-c3ccc(F)cc3)o2)c(C#N)c1C the results were RmlCD inh mix 5.0 and HIV RNase H inh 5.7.
For CCc1ccc(C2CC(=O)N3CN(c4ccccc4)CSC3=C2C#N)cc1 (stereo not drawn) the results were RmlCD inh mix -6.3 and HIV RNase H inh 61.5*.
Cc1ccc(-c2nnn(CC(=O)NCC3CC3)n2)o1 was read as RmlCD inh mix -4.3.
COc1ccc(Cn2c(C)nc3c(c2=O)c2nc4ccccc4nc2n3Cc2ccco2)cc1 was read as HIV RNase H inh 81.3*.
`COc1ccc(CCn2c(SCC(=O)Nc3cc(C)on3)nc3ccccc3c2=O)cc1OC` gave HIV RNase H inh -0.2.
`O=C(NCc1ccco1)c1csc2c1CCCCC2` gave RmlCD inh mix -9.6 and HIV RNase H inh -7.0.
For O=C(O)CCCCC1CCSS1 (stereo not drawn) the results were RmlCD inh mix 73.5*.
`O=C(NCCN1CCN(Cc2ccccc2Cl)CC1)Nc1ccccc1` gave RmlCD inh mix -6.3.
Screening CCCCCCc1cc2cc(-c3nnc(-c4cc(OC)c(OC)c(OC)c4)o3)c(=O)oc2cc1O returned RmlCD inh mix 68.8*.
For CCOC(=O)c1c(NC(=O)CSc2nnnn2C)sc(C)c1-c1ccc(C)cc1 the results were RmlCD inh mix -23.0 and HIV RNase H inh -55.7.
`Cc1ccsc1C1NC(=O)c2c(sc3c2CCCC3)N1` (stereo not drawn) gave RmlCD inh mix -1.3 and HIV RNase H inh 58.5*.
O=C(O)CCC(=O)NC1CCCCCCC1 was read as RmlCD inh mix 0.0 and HIV RNase H inh 0.6.
`CC1=C(C(=O)Nc2ccccn2)C(c2cccnc2)n2nnnc2N1` (stereo not drawn) gave RmlCD inh mix -3.3 and HIV RNase H inh 27.4.
Screening CCCCn1c(-c2ccc([N+](=O)[O-])cc2)n[nH]c1=S returned RmlCD inh mix -7.4.
`CCOC(=O)c1ccc(N2CSC3=C(C#N)C(c4cccs4)CC(=O)N3C2)cc1` (stereo not drawn) gave RmlCD inh mix -12.3 and HIV RNase H inh 35.5.
CCC(C)C(NC(=O)c1ccccc1NC(=O)c1ccc(OC)cc1)C(=O)NCc1ccco1 (stereo not drawn) was read as RmlCD inh mix -8.9 and HIV RNase H inh 54.6*.
For COC(=O)c1sc(=S)n(-c2cc(F)ccc2F)c1N the results were RmlCD inh mix -1.3 and HIV RNase H inh 72.2*.
Screening COc1cc2[nH]c(=O)n(CCCCCC(=O)N3CCN(c4ccccc4)CC3)c(=O)c2cc1OC returned RmlCD inh mix 13.4.
`Cc1ccc(S(=O)(=O)N2CCOCC2)cc1C(=O)N1c2ccccc2Sc2ccccc21` gave RmlCD inh mix 12.0.
`O=C(OCn1nnc2ccccc2c1=O)c1ccc2ccccc2n1` gave RmlCD inh mix 3.1 and HIV RNase H inh 3.4.
CC(=O)c1cccc(-n2nnnc2SCC(=O)Nc2cccc(NC(=O)c3ccco3)c2)c1 was read as RmlCD inh mix 7.0 and HIV RNase H inh -8.8.
`Clc1ccccc1-c1nn2c(COc3ccccc3)nnc2s1` gave RmlCD inh mix -8.1 and HIV RNase H inh -2.4.
For COCCNc1cc(C)nc2c(-c3ccccc3OC)c(C)nn12 the results were RmlCD inh mix -1.1 and HIV RNase H inh -8.0.
`CCOCC(=O)Nc1c(C(=O)Nc2ccc(OC)cc2OC)oc2ccccc12` gave RmlCD inh mix -7.2 and HIV RNase H inh 16.8.
For CCCCn1c(SCC(=O)N2CCOCC2)nnc1-c1cccs1 the results were RmlCD inh mix -6.5 and HIV RNase H inh 2.2.
CCOC(=O)c1cc2c(nc1N)CC(C)(C)OC2 was read as RmlCD inh mix 38.9*.
Screening O=C(CSc1nnc(COc2ccc(Cl)cc2)o1)N1CCN(c2ccccc2)CC1 returned RmlCD inh mix -1.9 and HIV RNase H inh -0.2.
Cc1cc(=O)[nH]c(/N=C(/NC(=O)c2ccccc2)Nc2ccc3c(c2)OCCO3)n1 was read as HIV RNase H inh 48.2.
For CCOC(=O)N1CCN(Cc2nc3c(c(=O)[nH]c(=O)n3C)n2Cc2cc(C)ccc2C)CC1 the results were RmlCD inh mix 4.5 and HIV RNase H inh -2.5.
Screening CCOc1ccc2nc(NS(C)(=O)=O)sc2c1 returned RmlCD inh mix 0.8 and HIV RNase H inh 55.0*.
Cc1ccc(-c2nn3c(C)nnc3s2)cc1NC(=O)c1ccc(-c2ccc(Cl)cc2Cl)o1 was read as RmlCD inh mix -19.4 and HIV RNase H inh 60.3*.
